Assay results taken from PubChem BioAssay (Tox21).
Records with an inconclusive call do not appear. Active and inactive are the calls of the source. Unless noted, calls follow the shape of the dose curve; as a rule, active = well fitted curve in the direction sought with a large enough effect in the repeat runs; inconclusive = weak or mixed curves; inactive = no such curve, though single readings can be large; an effect the other way counts as inactive or inconclusive.

Columns and labels:
[1] = qHTS assay to identify small molecule antagonists of the thyroid receptor (TR) signaling pathway - cell viability counter screen (AID 743064); also: nearly all actives have a fitted effect of over 50% in size
Outline: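 Viability of T3-stimulated (1 nM final) GH3.TRE-Luc cells is measured by CellTiter-Fluor fluorescence after 23.5 h compound exposure at 37 °C plus 30 min reagent incubation.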

[2] = qHTS assay to identify small molecule antagonists of the thyroid receptor (TR) signaling pathway (AID 743065); also: series mostly up to about 70 µM; nearly all actives have a fitted effect of over 55% in size
Outline: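 GH3.TRE-Luc rat pituitary cells (two TREs driving luciferase) were dosed with compound, then stimulated with 1 nM T3 (final) for 23.5 h at 37 C. ONE-Glo luminescence was the read-out, with CellTiter-Fluor fluorescence as the cytotoxicity counter-screen.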

[3] = system: thyroid hormone receptor (rat, GH3 cells); assay: qHTS assay to identify small molecule agonists of the thyroid receptor (TR) signaling pathway (AID 743066; calls by dose curve)
[4] = qHTS assay to identify small molecule antagonists of the estrogen receptor alpha (ER-alpha) signaling pathway - cell viability counter screen (AID 743074; calls by dose curve;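 also: HEK293 cells carrying ER-alpha-UAS-bla reporter stimulated with 17beta-estradiol; nearly all actives have a fitted effect of over 45% in size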)
[5] = target: Estrogen receptor (Homo sapiens) (UniProt P03372); assay: qHTS assay to identify small molecule agonists of the estrogen receptor alpha (ER-alpha) signaling pathway (AID 743075; calls by dose curve;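 also: HEK293 GripTite cells with ER-alpha and UAS-driven beta-lactamase reporter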)
Estrogen receptor (Homo sapiens), sequence (P03372 whole entry, looked up): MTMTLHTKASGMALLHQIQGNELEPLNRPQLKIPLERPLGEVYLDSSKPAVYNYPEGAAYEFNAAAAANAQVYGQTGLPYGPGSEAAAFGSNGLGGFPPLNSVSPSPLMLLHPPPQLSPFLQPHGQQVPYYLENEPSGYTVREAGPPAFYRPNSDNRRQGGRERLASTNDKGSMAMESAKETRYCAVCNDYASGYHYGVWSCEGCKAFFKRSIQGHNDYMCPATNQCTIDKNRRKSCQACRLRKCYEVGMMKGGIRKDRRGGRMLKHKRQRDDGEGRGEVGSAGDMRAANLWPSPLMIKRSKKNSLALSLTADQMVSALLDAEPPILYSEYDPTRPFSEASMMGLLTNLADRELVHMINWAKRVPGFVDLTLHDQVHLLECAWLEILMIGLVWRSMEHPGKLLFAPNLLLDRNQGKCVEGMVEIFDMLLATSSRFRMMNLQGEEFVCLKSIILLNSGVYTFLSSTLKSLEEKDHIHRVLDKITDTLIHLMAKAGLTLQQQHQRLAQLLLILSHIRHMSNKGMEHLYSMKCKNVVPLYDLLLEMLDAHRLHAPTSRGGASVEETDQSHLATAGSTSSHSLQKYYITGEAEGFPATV

[6] = target: Estrogen receptor (Homo sapiens) (UniProt P03372); assay: qHTS assay to identify small molecule agonists of the estrogen receptor alpha (ER-alpha) signaling pathway using the BG1 cell line (AID 743079); also: nearly all actives have a fitted effect of over 20% in size
[7] = qHTS assay to identify small molecule antagonists of the estrogen receptor alpha (ER-alpha) signaling pathway using the BG1 cell line (AID 743080; calls by dose curve;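 also: BG1 cells stimulated with 17beta-estradiol alongside compound; series mostly up to about 70 µM; nearly all actives have a fitted effect of over 25% in size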)
Outline: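 Readout is ONE-Glo luminescence, taken 30 min at room temperature after reagent addition, preceded by a CellTiter-Fluor viability read; BG1-Luc-4E2 cells had received compound and 17beta-estradiol for 21.5 h at 37 C.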

[8] = qHTS assay to identify small molecule antagonists of the estrogen receptor alpha (ER-alpha) signaling pathway using the BG1 cell line - cell viability counter screen (AID 743081);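 also: compound given together with 17beta-estradiol as the ER stimulus; series mostly up to about 70 µM; nearly all actives have a fitted effect of over 45% in size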
[9] = target: Aromatase (Homo sapiens) (UniProt P11511); assay: qHTS assay to identify aromatase inhibitors (AID 743083); also: series mostly up to about 70 µM; nearly all actives have a fitted effect of over 55% in size
Aromatase (Homo sapiens), sequence (P11511 whole entry, looked up): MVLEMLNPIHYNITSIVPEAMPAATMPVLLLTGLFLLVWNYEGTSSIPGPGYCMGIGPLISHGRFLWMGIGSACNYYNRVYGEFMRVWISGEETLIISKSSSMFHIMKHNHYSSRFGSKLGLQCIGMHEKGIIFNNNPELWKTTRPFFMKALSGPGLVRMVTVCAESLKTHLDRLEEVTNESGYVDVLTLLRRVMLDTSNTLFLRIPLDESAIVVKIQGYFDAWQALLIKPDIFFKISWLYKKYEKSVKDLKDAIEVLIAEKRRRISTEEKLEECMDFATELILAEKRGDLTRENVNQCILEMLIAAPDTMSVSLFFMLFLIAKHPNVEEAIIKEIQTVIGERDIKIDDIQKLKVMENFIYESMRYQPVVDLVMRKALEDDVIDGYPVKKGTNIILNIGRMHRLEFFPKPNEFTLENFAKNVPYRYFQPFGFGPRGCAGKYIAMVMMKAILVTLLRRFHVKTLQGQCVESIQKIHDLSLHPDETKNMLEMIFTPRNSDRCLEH

[10] = qHTS assay to identify aromatase inhibitors - cell viability counter screen (AID 743084);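 also: cells stimulated with testosterone during compound exposure; nearly all actives have a fitted effect of over 55% in size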
[11] = target: Aryl hydrocarbon receptor (Homo sapiens) (UniProt P35869); assay: qHTS assay to identify small molecule that activate the aryl hydrocarbon receptor (AhR) signaling pathway (AID 743085);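 also: HG2L7.5c1 human HepG2 liver cells with stably integrated DRE-driven firefly reporter; series mostly up to about 70 µM; nearly all actives have a fitted effect of over 15% in size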
Aryl hydrocarbon receptor (Homo sapiens), sequence (P35869 whole entry, looked up): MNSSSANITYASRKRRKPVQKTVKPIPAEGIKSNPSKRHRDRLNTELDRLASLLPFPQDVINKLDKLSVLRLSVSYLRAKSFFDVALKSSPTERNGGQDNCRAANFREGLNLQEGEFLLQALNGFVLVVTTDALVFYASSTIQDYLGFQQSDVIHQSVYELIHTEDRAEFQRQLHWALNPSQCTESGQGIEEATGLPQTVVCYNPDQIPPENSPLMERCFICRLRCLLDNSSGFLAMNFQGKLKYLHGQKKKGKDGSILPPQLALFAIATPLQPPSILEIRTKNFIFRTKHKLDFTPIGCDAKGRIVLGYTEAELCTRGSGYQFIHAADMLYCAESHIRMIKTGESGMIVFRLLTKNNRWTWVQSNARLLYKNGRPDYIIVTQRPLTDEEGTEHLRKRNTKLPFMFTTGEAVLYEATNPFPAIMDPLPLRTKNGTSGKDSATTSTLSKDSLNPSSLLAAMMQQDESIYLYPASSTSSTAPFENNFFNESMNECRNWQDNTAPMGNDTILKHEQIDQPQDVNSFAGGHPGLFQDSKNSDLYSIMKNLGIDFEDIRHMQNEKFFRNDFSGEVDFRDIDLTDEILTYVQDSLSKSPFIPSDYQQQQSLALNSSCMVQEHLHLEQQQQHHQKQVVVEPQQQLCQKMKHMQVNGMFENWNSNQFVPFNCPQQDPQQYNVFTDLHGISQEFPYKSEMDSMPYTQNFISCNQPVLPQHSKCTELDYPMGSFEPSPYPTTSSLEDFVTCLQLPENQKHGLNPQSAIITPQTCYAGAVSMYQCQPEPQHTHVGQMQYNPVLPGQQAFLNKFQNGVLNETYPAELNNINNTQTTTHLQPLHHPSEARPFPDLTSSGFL
Outline: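 A multiplexed format paired cell viability (CellTiter-Fluor fluorescence) with AhR-dependent luciferase output (ONE-Glo luminescence) in the same wells of HepG2 DRE-luc cells after 24 h compound exposure at 37C.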

[12] = qHTS assay to identify small molecule that activate the aryl hydrocarbon receptor (AhR) signaling pathway - cell viability counter screen (AID 743086);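 also: HepG2 liver cells carrying the AhR DRE luciferase reporter; series mostly up to about 70 µM; nearly all actives have a fitted effect of over 45% in size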
Outline: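 HepG2-AhR-luc (HG2L7.5c1) cells, 4000/well, treated 24 h at 37 C with compound; viability measured as CellTiter-Fluor fluorescence after 30 min in the same wells as the luciferase read.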

[13] = target: Peroxisome proliferator-activated receptor gamma (Homo sapiens) (UniProt P37231); assay: qHTS assay to identify small molecule agonists of the peroxisome proliferator-activated receptor gamma (PPARg) signaling pathway (AID 743094; active = well fitted activation curve with a large enough effect in the signal ratio in the repeat runs, not every such curve was filed as active; the % refers to the signal ratio)
Peroxisome proliferator-activated receptor gamma (Homo sapiens), sequence (P37231 whole entry, looked up): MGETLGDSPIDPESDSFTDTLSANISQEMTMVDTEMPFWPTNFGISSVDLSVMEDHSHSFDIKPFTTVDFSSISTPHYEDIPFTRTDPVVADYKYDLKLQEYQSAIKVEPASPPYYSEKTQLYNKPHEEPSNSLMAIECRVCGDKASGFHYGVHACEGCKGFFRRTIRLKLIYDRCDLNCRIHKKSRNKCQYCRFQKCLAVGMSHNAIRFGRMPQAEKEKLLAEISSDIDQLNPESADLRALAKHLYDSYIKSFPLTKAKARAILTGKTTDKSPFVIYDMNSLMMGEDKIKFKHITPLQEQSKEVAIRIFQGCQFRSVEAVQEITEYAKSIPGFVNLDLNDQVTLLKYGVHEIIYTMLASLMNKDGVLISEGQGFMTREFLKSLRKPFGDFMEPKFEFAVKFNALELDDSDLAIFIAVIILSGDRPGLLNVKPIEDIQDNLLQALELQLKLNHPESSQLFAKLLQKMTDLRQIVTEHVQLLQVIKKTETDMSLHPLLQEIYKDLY
Outline: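 HEK293H PPARg-bla cells, 5 h settle at 37C/5% CO2; compound (DMSO) 17 h, 37C; B/G FRET substrate 1 h RT; fluorescence intensity read-out. qHTS format.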

[14] = target: Peroxisome proliferator-activated receptor gamma (Homo sapiens) (UniProt P37231); assay: qHTS assay to identify small molecule antagonists of the peroxisome proliferator-activated receptor gamma (PPARg) signaling pathway (AID 743191; calls by dose curve; also: series mostly up to about 63 µM; nearly all actives have a fitted effect of over 30% in size)
Outline: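 GeneBLAzer PPARg UAS-bla HEK293H cells, 5 h post-plating, exposed to compounds 17 h at 37C. LiveBLAzer B/G FRET substrate added for 1 h at room temperature; beta-lactamase reporter read by fluorescence intensity.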

[15] = qHTS assay to identify small molecule antagonists of the peroxisome proliferator-activated receptor gamma (PPARg) signaling pathway - cell viability counter screen (AID 743194); also: nearly all actives have a fitted effect of over 55% in size
Outline: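 Cytotoxicity counter screen in PPARg-bla HEK293H cells, same wells as reporter assay. Compounds plus 50 nM rosiglitazone (final) for 17 h at 37 C, then viability read by CellTiter-Glo luminescence.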

[16] = qHTS assay for small molecule agonists of the antioxidant response element (ARE) signaling pathway - cell viability counter screen (AID 743203; calls by dose curve; also: nearly all actives have a fitted effect of over 55% in size)
Outline: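 Luminescence read-out (CellTiter-Glo, 30 min at room temperature) measured cell viability in the same wells as the ARE beta-lactamase reporter. HepG2 ARE-bla cells were treated with compounds for 16 hrs at 37C/5% CO2.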

[17] = qHTS assay for small molecule activators of the heat shock response signaling pathway - cell viability counter screen (AID 743209); also: nearly all actives have a fitted effect of over 50% in size
Outline: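 HSE-bla HeLa; 1500 cells/well; overnight 37 C, 5% CO2; compound 5 h 37 C; LiveBLAzer B/G substrate 2.5 h RT; CellTiter-Glo 30 min RT; luminescence.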

[18] = qHTS assay for small molecule activators of the heat shock response signaling pathway (AID 743210; active = well fitted activation curve with a large enough effect in the signal ratio in the repeat runs, with a control signal flat, not every such curve was filed as active; the % refers to the signal ratio;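 also: HeLa cells with beta-lactamase reporter driven by heat shock elements; series mostly up to about 63 µM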)
Outline: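 Beta-lactamase reporter read-out: FRET substrate fluorescence after 2.5 h at RT, following 5 h compound treatment at 37 C of HeLa cells carrying HSE-driven bla reporter; quantitative HTS format.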

[19] = qHTS assay for small molecule agonists of the antioxidant response element (ARE) signaling pathway (AID 743202; active = well fitted activation curve with a large enough effect in the signal ratio in the repeat runs, not every such curve was filed as active; the % refers to the signal ratio)
Outline: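 HepG2 ARE-bla reporter line, 2,000 cells/well; 5 h preincubation 37 C/5% CO2; compound (DMSO) 16 h 37 C; B/G FRET substrate 2 h RT; fluorescence intensity.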

[20] = target: Estrogen receptor (Homo sapiens) (UniProt P03372); assay: qHTS assay to identify small molecule antagonists of the estrogen receptor alpha (ER-alpha) signaling pathway (AID 743069; active = well fitted curve in the direction sought with a large enough effect in the signal ratio in the repeat runs, not every such curve was filed as active; the % refers to the signal ratio)
Outline: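 Beta-lactamase FRET fluorescence is read after 2 hr at room temperature with LiveBLAzer B/G substrate. Before that, ER-alpha-bla HEK293 cells sit 4 hr after plating, then receive compound plus 17beta-estradiol and incubate 18 hr at 37C.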

Measured: Potency

CCCCCCCCCC
inactive: [1] | [2] | [3] | [4] | [5] | [6] | [7] | [8] | [9] | [10] | [11] | [12] | [13] | [14] | [15] | [16] | [17] | [18]

CCc1cccc(C)c1N
inactive: [1] | [2] | [3] | [4] | [5] | [6] | [7] | [8] | [9] | [10] | [11] | [12] | [13] | [14] | [15] | [19] | [16] | [17] | [18]

CCCCCOC(C)=O
inactive: [1] | [2] | [3] | [4] | [5] | [6] | [7] | [8] | [9] | [10] | [11] | [12] | [13] | [14] | [15] | [19] | [16] | [17] | [18]

CCOC(=O)NNc1nncc2ccccc12
inactive: [1] | [2] | [3] | [20] | [4] | [5] | [6] | [7] | [8] | [9] | [10] | [11] | [12] | [13] | [14] | [15] | [19] | [16] | [17] | [18]

CCCCCCCCCCCCS
inactive: [1] | [2] | [3] | [4] | [5] | [6] | [7] | [8] | [9] | [10] | [11] | [12] | [13] | [14] | [15] | [16] | [17] | [18]

CC1=CCC2CC1C2(C)C (stereo not given)
inactive: [1] | [2] | [3] | [20] | [4] | [5] | [6] | [7] | [8] | [9] | [10] | [12] | [13] | [15] | [16] | [17] | [18]

O=C(O)c1ccc2c(c1)C(=O)OC2=O
inactive: [1] | [2] | [3] | [20] | [5] | [6] | [7] | [8] | [9] | [10] | [11] | [12] | [13] | [14] | [15] | [19] | [16] | [17] | [18]

C#CCN(C)Cc1ccccc1
inactive: [1] | [2] | [3] | [20] | [4] | [5] | [6] | [7] | [8] | [9] | [10] | [11] | [12] | [13] | [14] | [15] | [19] | [16] | [17] | [18]

FC(F)(F)c1ccc(Cl)c(Cl)c1
inactive: [1] | [2] | [3] | [20] | [4] | [5] | [6] | [7] | [8] | [9] | [10] | [11] | [12] | [13] | [14] | [15] | [16] | [17] | [18]

COc1cc(Cc2cnc(N)nc2N)cc(OC)c1OC
inactive: [1] | [2] | [3] | [4] | [5] | [6] | [7] | [8] | [9] | [10] | [11] | [12] | [13] | [14] | [15] | [19] | [16] | [17] | [18]

CC(=O)Nc1ccccc1
inactive: [1] | [2] | [3] | [20] | [4] | [5] | [6] | [7] | [8] | [9] | [10] | [11] | [12] | [13] | [14] | [15] | [16] | [17] | [18]

O=C(O)CCCC[C@@H]1SC[C@@H]2NC(=O)N[C@@H]21
inactive: [1] | [2] | [3] | [20] | [4] | [5] | [6] | [7] | [8] | [9] | [10] | [11] | [12] | [13] | [14] | [15] | [16] | [17] | [18]

CC(=O)Nc1cccc(O)c1
inactive: [1] | [2] | [3] | [20] | [4] | [5] | [6] | [7] | [8] | [9] | [10] | [11] | [12] | [13] | [14] | [15] | [19] | [16] | [17] | [18]

CCCCCCCC(=O)OC
inactive: [1] | [2] | [3] | [4] | [5] | [6] | [7] | [8] | [9] | [10] | [11] | [12] | [13] | [14] | [15] | [19] | [16] | [17] | [18]
